Laboratory results taken from PubChem BioAssay (Tox21).
Results filed as inconclusive are left out. Active and inactive are the calls of the source. Unless noted, the call rests on the fitted dose curve; in most records, active means well fitted curve in the direction sought with a large enough effect in the repeat runs; inconclusive means weak or mixed curves; inactive means no such curve, though single readings can be large; an effect the other way counts as inactive or inconclusive.

Experiments:
[1] = qHTS assay to identify small molecule agonists of the sonic hedgehog signaling (Shh) pathway - cell viability counter screen (AID 1259366); further: nearly all actives have a fitted effect of over 50% in size
In short: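 Stable Gli1-Luc NIH/3T3 clone, 2,000 cells/well. Compound exposure 24hr at 37C. Read-out: CellTiter-Fluor fluorescence.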

[2] = qHTS assay to identify small molecule antagonists of the sonic hedgehog signaling (Shh) pathway - cell viability counter screen (AID 1259367); further: nearly all actives have a fitted effect of over 55% in size
In short: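 Viability was read by CellTiter-Fluor fluorescence in the same wells, reagent added 23 hr into compound treatment and incubated 1 hr at 37C. The 3T3 Gli1-Luc reporter cells (2,000/well) received conditioned medium after compound and ran 24 hr.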

[3] = qHTS assay to identify small molecule agonists of the sonic hedgehog signaling (Shh) pathway (AID 1259368; calls by dose curve;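 further: NIH/3T3-derived 3T3Gli1-Luc cells carrying a stable Gli1-driven firefly luciferase reporter; series mostly up to about 92 µM; nearly all actives have a fitted effect of over 15% in size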)
In short: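 Following a 24 hr incubation with DMSO-dissolved compounds at 37 C, 5% CO2, Gli1-Luc NIH/3T3-derived cells received luciferase reagent for 30 min at room temperature prior to luminescence measurement.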

[4] = qHTS assay to identify small molecule antagonists of the sonic hedgehog signaling (Shh) pathway (AID 1259369; calls by dose curve; further: nearly all actives have a fitted effect of over 45% in size)
In short: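 Read-out is luminescence from a firefly luciferase gene controlled by the Gli1 response element, in 3T3Gli1-Luc cells pre-incubated 4hr then exposed to compounds and conditioned medium for 24hr.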

[5] = target: Estrogen receptor beta (Homo sapiens) (UniProt Q92731); test: qHTS assay to identify small molecule agonists of the estrogen receptor beta (ER-beta) signaling pathway (AID 1259377; active means well fitted activation curve with a large enough effect in the signal ratio in the repeat runs, not every such curve was filed as active; the % refers to the signal ratio)
Chain of Estrogen receptor beta (Homo sapiens) (Q92731 whole entry, looked up): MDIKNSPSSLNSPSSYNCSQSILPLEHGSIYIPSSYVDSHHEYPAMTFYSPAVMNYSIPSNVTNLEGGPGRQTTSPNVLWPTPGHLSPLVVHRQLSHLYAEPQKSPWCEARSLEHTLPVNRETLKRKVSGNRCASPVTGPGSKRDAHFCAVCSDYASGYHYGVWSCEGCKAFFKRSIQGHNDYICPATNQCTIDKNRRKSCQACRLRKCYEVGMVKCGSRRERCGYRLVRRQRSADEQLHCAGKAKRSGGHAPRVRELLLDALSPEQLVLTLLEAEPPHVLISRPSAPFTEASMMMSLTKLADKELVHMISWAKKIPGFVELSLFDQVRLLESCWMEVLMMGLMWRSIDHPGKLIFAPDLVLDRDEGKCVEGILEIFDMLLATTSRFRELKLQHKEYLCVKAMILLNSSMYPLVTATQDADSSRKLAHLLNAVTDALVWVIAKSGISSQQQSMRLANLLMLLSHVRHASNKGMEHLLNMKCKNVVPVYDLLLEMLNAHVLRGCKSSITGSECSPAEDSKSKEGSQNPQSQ
In short: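 Measured by fluorescence intensity from a B/G FRET beta-lactamase substrate (2 h, room temperature) in ER-beta-UAS-bla HEK293T cells treated with DMSO-dissolved compounds for 16 hr at 37C and 5% CO2.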

[6] = target: Estrogen receptor beta (Homo sapiens) (UniProt Q92731); test: qHTS assay to identify small molecule antagonists of the estrogen receptor beta (ER-beta) signaling pathway (AID 1259378; active means well fitted inhibition curve with a large enough effect in the signal ratio in the repeat runs, not every such curve was filed as active; the % refers to the signal ratio)
In short: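 Antagonist mode: compounds added to beta-lactamase reporter HEK293T ER-beta-UAS cells stimulated with E2 (1nM final), 16 hr at 37C. LiveBLAzer B/G FRET substrate, 2 hours room temperature, fluorescence read-out.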

[7] = qHTS assay to identify small molecule agonists of the androgen receptor (AR) signaling pathway in the presence of an antagonist - cell viability counter screen (AID 1259379);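 further: MDA-kb2 human breast cancer cells carrying an MMTV luciferase reporter; series mostly up to about 92 µM; nearly all actives have a fitted effect of over 25% in size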
In short: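 Each compound was tested at 15 concentrations on MDA-kb2 cells in the presence of 3.0uM nilutamide. Viability was measured by CellTiter-Fluor fluorescence after a 16 hr incubation at 37C in a CO2-free atmosphere.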

[8] = qHTS assay to identify small molecule agonists of the estrogen receptor beta (ER-beta) signaling pathway - cell viability counter screen (AID 1259380); further: nearly all actives have a fitted effect of over 30% in size
In short: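 Compounds dissolved in DMSO were pin-transferred onto ER-beta-UAS-bla HEK293T cells that had settled 6 hr, and exposure ran 16 hr at 37C. Following the reporter read, CellTiter-Glo luminescence after 30 min at room temperature indicated cytotoxicity.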

[9] = qHTS assay to identify small molecule antagonists of the estrogen receptor beta (ER-beta) signaling pathway - cell viability counter screen (AID 1259382);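 further: HEK293T cells carrying ER-beta-UAS-bla reporter stimulated with estradiol; series mostly up to about 92 µM; nearly all actives have a fitted effect of over 55% in size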
In short: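 CellTiter-Glo ATP luminescence measured after the LiveBLAzer read in the same wells; ER-beta-UAS-bla HEK293T cells, 16 hr compound treatment with 1nM 17-beta-estradiol agonist at 37C, 5% CO2.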

[10] = target: Estrogen receptor (Homo sapiens) (UniProt P03372); test: qHTS assay to identify small molecule agonists of the estrogen receptor alpha (ER-alpha) signaling pathway in the presence of an antagonist (AID 1259383; calls by dose curve; further: top concentration of the series differs between compounds; nearly all actives have a fitted effect of over 15% in size)
Chain of Estrogen receptor (Homo sapiens) (P03372 whole entry, looked up): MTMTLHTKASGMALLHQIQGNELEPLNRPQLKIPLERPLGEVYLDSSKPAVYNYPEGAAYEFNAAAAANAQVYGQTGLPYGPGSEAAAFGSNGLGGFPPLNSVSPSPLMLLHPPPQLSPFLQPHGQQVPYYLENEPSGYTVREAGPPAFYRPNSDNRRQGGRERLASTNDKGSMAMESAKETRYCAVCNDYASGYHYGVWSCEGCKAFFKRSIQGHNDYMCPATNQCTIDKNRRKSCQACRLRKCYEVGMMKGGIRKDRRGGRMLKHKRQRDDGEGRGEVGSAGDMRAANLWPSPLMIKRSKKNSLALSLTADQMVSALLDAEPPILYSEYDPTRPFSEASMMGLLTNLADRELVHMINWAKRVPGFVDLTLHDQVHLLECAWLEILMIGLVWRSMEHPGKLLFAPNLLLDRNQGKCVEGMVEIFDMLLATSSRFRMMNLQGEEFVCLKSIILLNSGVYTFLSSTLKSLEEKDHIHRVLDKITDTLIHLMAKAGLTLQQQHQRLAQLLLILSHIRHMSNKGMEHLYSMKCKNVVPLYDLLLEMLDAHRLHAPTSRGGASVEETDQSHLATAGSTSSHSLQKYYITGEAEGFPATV
In short: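 Luminescent ERE-luciferase reporter, VM7Luc4E2 cells (endogenous ER-alpha); 10.0nM ICI-182,780 final; 15-point compound titration; 22hr at 37C; ONE-Glo, 30min RT.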

[11] = qHTS assay to identify small molecule agonists of the estrogen receptor alpha (ER-alpha) signaling pathway in the presence of an antagonist - cell viability counter screen (AID 1259386);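 further: series mostly up to about 92 µM; cells exposed to compounds for 22 h at 37 °C before the viability read; nearly all actives have a fitted effect of over 30% in size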
In short: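 Using estrogen-depleted VM7Luc4E2 cells, the 15-concentration compound series was applied together with 10.0nM ICI-182,780 and incubated 22hr at 37C/5% CO2. Cell viability was then scored by CellTiter-Fluor.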

[12] = target: Progesterone receptor (Homo sapiens) (UniProt P06401); test: qHTS assay to identify small molecule agonists of the progesterone receptor (PR) signaling pathway (AID 1346784; calls by dose curve; further: nearly all actives have a fitted effect of over 30% in size)
Chain of Progesterone receptor (Homo sapiens) (P06401 whole entry, looked up): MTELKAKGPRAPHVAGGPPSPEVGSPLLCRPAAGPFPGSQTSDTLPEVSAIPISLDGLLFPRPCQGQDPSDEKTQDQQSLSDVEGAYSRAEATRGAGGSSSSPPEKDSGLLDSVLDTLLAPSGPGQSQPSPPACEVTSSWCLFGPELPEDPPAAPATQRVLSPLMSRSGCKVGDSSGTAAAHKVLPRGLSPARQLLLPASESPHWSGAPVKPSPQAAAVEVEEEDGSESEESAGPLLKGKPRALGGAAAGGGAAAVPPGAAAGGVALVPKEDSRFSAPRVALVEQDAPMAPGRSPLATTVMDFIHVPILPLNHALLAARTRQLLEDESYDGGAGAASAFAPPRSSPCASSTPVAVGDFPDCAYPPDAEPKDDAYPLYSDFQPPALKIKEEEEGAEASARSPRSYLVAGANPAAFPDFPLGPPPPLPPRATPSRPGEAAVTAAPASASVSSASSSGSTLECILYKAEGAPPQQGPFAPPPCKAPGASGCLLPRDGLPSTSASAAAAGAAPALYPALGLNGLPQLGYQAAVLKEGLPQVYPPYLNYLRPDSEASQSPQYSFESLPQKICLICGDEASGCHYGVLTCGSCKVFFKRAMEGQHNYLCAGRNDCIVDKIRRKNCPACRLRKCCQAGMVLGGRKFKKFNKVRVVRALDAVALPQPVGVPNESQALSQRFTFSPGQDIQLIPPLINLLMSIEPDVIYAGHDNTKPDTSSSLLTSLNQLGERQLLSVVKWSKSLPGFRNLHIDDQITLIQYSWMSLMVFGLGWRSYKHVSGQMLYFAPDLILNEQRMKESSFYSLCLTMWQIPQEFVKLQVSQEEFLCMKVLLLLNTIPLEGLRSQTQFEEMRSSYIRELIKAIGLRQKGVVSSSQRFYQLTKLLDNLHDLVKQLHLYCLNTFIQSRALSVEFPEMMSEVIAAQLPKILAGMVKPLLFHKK
In short: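 The screen uses PR-UAS-bla HEK 293T cells in charcoal-stripped serum (2%). Compounds are applied for 16 hr at 37C after a 6 hr pre-incubation, and reporter activity is detected with a FRET beta-lactamase substrate after 2 hr at room temperature.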

[13] = target: Progesterone receptor (Homo sapiens) (UniProt P06401); test: qHTS assay to identify small molecule antagonists of the progesterone receptor (PR) signaling pathway (AID 1346795; active means well fitted inhibition curve with a large enough effect in the signal ratio in the repeat runs, not every such curve was filed as active; the % refers to the signal ratio)
In short: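 After 6 hr plating at 37C in 2% stripped-serum medium, PR-UAS-bla HEK293T cells got compounds, then 1 nM R5020. Sixteen hours later, LiveBLAzer substrate was applied for 2 hr at room temperature and fluorescence was recorded.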

[14] = qHTS assay to identify small molecule agonists of the progesterone receptor (PR) signaling pathway - cell viability counter screen (AID 1346799; calls by dose curve; further: nearly all actives have a fitted effect of over 45% in size; further: potency means the concentration at half of the fitted maximal effect)
In short: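 Viability was scored by ATP luminescence (CellTiter-Glo, 30 min, room temperature) in the same wells used for the reporter readout, after 16 hr compound exposure of PR-UAS-bla HEK293T cells.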

[15] = qHTS assay to identify small molecule antagonists of the TGF-beta/Smad signaling pathway - cell viability counter screen (AID 1346824); further: nearly all actives have a fitted effect of over 50% in size
In short: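 Cytotoxicity counter-screen run in the same wells as the beta-lactamase Smad reporter read: CellTiter-Glo luminescence after 30 min at room temperature. HEK 293T SBE-bla cells had 5 hr compound exposure at 37 C with TGF-beta1 (0.25 ng/mL stock).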

[16] = qHTS assay to identify small molecule agonists of the TGF-beta/Smad signaling pathway - cell viability counter screen (AID 1346829); further: top concentration of the series differs between compounds; nearly all actives have a fitted effect of over 45% in size
In short: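 In parallel with the Smad reporter read, viability of HEK 293T cells stably carrying SBE-bla is quantified by ATP luminescence following 5 hr compound treatment.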

[17] = target: Androgen receptor (Homo sapiens) (UniProt P10275); test: qHTS assay to identify small molecule agonists of the androgen receptor (AR) signaling pathway in the presence of an antagonist (AID 1259381; calls by dose curve; further: nearly all actives have a fitted effect of over 15% in size)
Chain of Androgen receptor (Homo sapiens) (P10275 whole entry, looked up): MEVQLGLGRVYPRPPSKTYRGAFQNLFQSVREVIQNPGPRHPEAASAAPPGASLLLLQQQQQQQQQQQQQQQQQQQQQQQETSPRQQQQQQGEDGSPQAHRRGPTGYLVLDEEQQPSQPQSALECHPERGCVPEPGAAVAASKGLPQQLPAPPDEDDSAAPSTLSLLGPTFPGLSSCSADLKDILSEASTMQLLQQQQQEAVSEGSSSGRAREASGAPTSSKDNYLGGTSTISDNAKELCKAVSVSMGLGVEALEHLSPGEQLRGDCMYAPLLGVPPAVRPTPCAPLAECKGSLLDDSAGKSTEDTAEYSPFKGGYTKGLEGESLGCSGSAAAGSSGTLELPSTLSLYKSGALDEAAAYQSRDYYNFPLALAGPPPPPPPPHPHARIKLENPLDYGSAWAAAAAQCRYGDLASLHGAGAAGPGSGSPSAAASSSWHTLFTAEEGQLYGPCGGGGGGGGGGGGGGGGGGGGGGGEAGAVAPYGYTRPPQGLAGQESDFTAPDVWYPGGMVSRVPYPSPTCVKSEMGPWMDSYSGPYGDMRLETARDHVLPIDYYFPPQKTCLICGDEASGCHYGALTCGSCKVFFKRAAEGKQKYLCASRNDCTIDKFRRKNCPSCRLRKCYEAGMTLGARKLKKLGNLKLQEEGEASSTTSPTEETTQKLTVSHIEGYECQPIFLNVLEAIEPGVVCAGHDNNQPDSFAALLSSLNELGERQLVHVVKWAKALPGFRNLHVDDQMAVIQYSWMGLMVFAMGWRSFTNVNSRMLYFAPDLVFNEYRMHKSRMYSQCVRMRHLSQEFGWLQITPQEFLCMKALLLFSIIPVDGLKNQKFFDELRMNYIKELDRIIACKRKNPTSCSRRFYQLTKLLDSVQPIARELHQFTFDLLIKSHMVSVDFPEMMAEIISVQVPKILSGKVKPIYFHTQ
In short: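 Plated MDA-kb2 cells (3,000/well) were pre-incubated 5hr, given nilutamide (3.0uM final) or buffer, then dosed with compounds in DMSO at 15 concentrations. Luciferase activity was quantified by luminescence after 16hr at 37C.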

[18] = qHTS assay to identify small molecule agonists or antagonists of the thyroid stimulating hormone receptor (TSHR) signaling pathway - wild type cell line counter screen (AID 1259384; calls by dose curve)
In short: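 Counter screen in untransfected Hek293: compounds (15-point titration, triplicate) plus phosphodiesterase inhibitor Ro20-1724 added after 18 h plating; 30 min RT. Intracellular cAMP via competitive d2/cryptate immunoassay, 1 h incubation.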

[19] = target: Thyrotropin receptor (Homo sapiens) (UniProt P16473); test: qHTS assay to identify small molecule antagonists of the thyroid stimulating hormone receptor (TSHR) signaling pathway (AID 1259385; calls by dose curve; further: nearly all actives have a fitted effect of over 20% in size)
Chain of Thyrotropin receptor (Homo sapiens) (P16473 whole entry, looked up): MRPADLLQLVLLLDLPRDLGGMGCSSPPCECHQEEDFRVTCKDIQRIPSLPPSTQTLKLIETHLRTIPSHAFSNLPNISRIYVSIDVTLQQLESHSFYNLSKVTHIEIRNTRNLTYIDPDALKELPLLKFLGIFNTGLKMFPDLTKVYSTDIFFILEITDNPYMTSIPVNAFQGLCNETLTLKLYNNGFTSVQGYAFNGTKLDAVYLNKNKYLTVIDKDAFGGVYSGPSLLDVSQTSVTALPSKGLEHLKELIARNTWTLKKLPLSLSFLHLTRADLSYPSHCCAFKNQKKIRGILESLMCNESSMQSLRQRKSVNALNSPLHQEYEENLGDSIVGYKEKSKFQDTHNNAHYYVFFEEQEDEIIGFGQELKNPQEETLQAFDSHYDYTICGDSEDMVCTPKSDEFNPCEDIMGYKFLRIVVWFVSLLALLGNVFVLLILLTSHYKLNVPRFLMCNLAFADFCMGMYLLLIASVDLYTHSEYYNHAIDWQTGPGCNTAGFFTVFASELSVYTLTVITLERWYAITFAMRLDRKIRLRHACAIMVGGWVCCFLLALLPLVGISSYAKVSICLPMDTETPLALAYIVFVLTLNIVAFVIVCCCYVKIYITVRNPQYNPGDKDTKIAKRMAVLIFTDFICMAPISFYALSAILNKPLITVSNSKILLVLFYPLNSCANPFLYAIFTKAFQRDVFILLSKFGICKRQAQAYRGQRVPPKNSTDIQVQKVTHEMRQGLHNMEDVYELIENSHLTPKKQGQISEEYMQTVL
In short: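 Antagonist mode: compound-treated TSHR-expressing HEK293 cells were stimulated with 1.5 ng/mL TSH (final) in presence of Ro20-1724 for 30 min at RT. HTRF cAMP detection after 1 h; each compound tested at 15 concentrations, triplicate.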

[20] = qHTS assay to identify small molecule antagonists of the progesterone receptor (PR) signaling pathway - cell viability counter screen (AID 1346798); further: nearly all actives have a fitted effect of over 50% in size; further: potency means the concentration at half of the fitted maximal effect
In short: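 Viability was determined by ATP-based luminescence (CellTiter-Glo) in PR-UAS-bla HEK293T cells cultured in 2% charcoal-stripped serum and incubated 16 hr with compounds under R5020 stimulation.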

Measured: Potency

CCC(CO)CO
not listed: [17] | [18] | [19] | [20]
inactive: all other assays above

CCCCCCCCCCCCCCCCCCN(C)C
not listed: [20]
inactive: all other assays above

Cc1nc2ccccc2c(=O)o1
not listed: [17]
inactive: all other assays above

CCc1nccnc1C
not listed: [13] | [17]
inactive: all other assays above

COC(OC)C(C)c1ccccc1 (stereo unspecified)
not listed: [11]
inactive: all other assays above

CCCCCCCCCOCC1CO1 (stereo unspecified)
not listed: [10] | [13] | [17] | [20]
inactive: all other assays above

CC(C)(C)NCCO
active: [20] 30.6 µM | [14] 48.6 µM
not listed: [13] | [17] | [18] | [19]
inactive: all other assays above

CCN(Cc1cccc(S(=O)(=O)O)c1)c1ccccc1
not listed: [11] | [17]
inactive: all other assays above

Cc1ccc(S(=O)(=O)NC(=O)NC2CCCCCCC2)cc1
not listed: [10] | [17]
inactive: all other assays above

CC(CC(=O)O)CC(C)(C)C (stereo unspecified)
not listed: [17] | [18] | [19]
inactive: all other assays above

CC(C)CCCC(C)CC=O (stereo unspecified)
not listed: [17]
inactive: all other assays above

CC(C)c1ccccc1O
not listed: [10] | [17]
inactive: all other assays above

CCCCC[Si](OCC)(OCC)OCC
not listed: [10] | [11] | [14] | [20]
inactive: all other assays above

CC(C)(CO)[C@@H](O)C(=O)NCCCO
not listed: [14] | [17]
inactive: all other assays above

CC(C)COC(=O)COc1ccc(Cl)cc1Cl
not listed: [10]
inactive: all other assays above

Nc1ccc(S(=O)(=O)Nc2ccccn2)cc1
inactive: all assays above
